Fewer than 10 of roughly 1,300 compounds were called active. Not shown: some 9% with an inconclusive outcome. Calls follow the shape of the dose curve; as a rule, active = well fitted curve in the direction sought with a large enough effect; inconclusive = small, poorly fitted or top-dose-only effect, or another doubt; inactive = no such curve, though single readings can be large or run the other way. Not all results are given here.
Assay: qHTS for antagonists of the Thyroid Stimulation Hormone Receptor: Hit Validation in Parental Cell Line; as to activity change, negative = inhibition: 0% is about no effect
Details: parental HEK293 cells lacking TSHR, counter-screen; series mostly up to 56.9 µM; activity change, negative = inhibition: at the top concentration
Source text: The thyroid-stimulating hormone receptor (TSHR) is a member of the 7 trans-membrane-spanning receptor (7TMR) family of cell surface receptors. TSHR-mediated hyperthyroidism is important in thyroid pathology. The development of small molecule antagonists of TSHR may lead to therapeutic approaches for TSHR-mediated hyperthyroidism caused by constitutively activating mutations or stimulating auto-antibodies associated with Graves' disease. Graves' disease is the leading cause of hyperthyroidism and is caused by autoantibodies that stimulate TSHR (TsAbs) causing thyroid growth and unregulated overproduction of thyroid hormones and existing treatments have liabilities (agranulocytosis). In addition, TSHRs are known to be expressed in multiple extrathyroidal tissues including bone, brain, kidney, testis, fat and cells of the immune system but the role of the TSHR in these tissues is not clear. Therefore, TSHR antagonists/inverse agonists could be used as probes of extrathyroidal TSHR function. Finally, TSHR inverse agonists, which are a subclass of antagonists that inhibit agonist-independent (or basal or constitutive) TSHR signaling, could be used to inhibit TSH-independent signaling in patients with recurrent or metastatic thyroid cancer who are receiving thyroid hormone to suppress TSH.
In collaboration between scientist from the NCGC and the NIDDK, a miniaturized HTRF high-throughput screen was developed. It's a cell based assay, where an anti cAMP antibody contains a fluorescent cryptate tag (excitation 337 nm; emission 620 nm) and the acceptor is cAMP-d2 (excitation 620 nm; emission 665 nm). When antibody and cAMP-d2 interact and are excited by a 337 nm light, a FRET occurs resulting in emission at 665 nm. The assay is competition between cAMP-d2 and cAMP (from the cell lysate). The homogeneous protocol allows for one step dispense after stimulation that is automation friendly. This is a hit validation assay in a counterscreen using parental HEK 293 cells lines.
NIH Chemical Genomics Center [NCGC]
NIH Molecular Libraries Probe Centers Network [MLPCN]
Assay Provider: Marvin Gershengorn, NIDDK
An anti cAMP antibody contains a fluorescent cryptate tag (excitation 337 nm; emission 620 nm) and the acceptor is cAMP-d2 (excitation 620 nm; emission 665 nm). When antibody and cAMP-d2 interact and are excited by a 337 nm light, a FRET occurs resulting in emission at 665 nm. The assay is competition between cAMP-d2 and cAMP (from the cell lysate). The homogeneous protocol allows for one step dispense after stimulation that is automation friendly. This assay uses parental HEK-EM 293 cells
Potency is read from the fitted curve at half-maximal effect.

SMILES | activity change, negative = inhibition | Potency
N#Cc1c(C(F)(F)F)cc(-c2ccc(Cl)cc2)[nH]c1=O | -0.329% (inactive) | 
O=c1cc(C(F)(F)F)[nH]c2ccc(OC(F)(F)F)cc12 | 4.01% (inactive) | 
COc1cccc(C(=O)Nc2ccc(NC(=O)C3CCCCC3)nc2)c1 | -5.39% (inactive) | 
Cc1cccc(N(C(=O)c2nsc(Cl)c2Cl)C(C(=O)NC2CCCC2)c2ccc(O)cc2)c1C (centres undefined) | -4.34% (inactive) | 
Cc1ccc(NC(=O)c2ccccc2NS(=O)(=O)c2ccc(F)cc2)cc1S(=O)(=O)N1CCCCC1 | -5.23% (inactive) | 
CCCOc1ccc(-c2cc(C(=O)NCC3CCCO3)c3ccccc3n2)cc1 (centres undefined) | 4.51% (inactive) | 
COc1ccc(S(=O)(=O)N2CCN(c3cccc(C)c3C)CC2)cc1 | -1.34% (inactive) | 
CC1CCC(C(C)C)C(OC(=O)Cn2c(-c3ccccc3)[n+](C)c3ccccc32)C1 (centres undefined) | 2.05% (inactive) | 
Cc1ccc(NC(=O)C(C)c2ccc(-c3ccccc3)c(F)c2)cc1 (centres undefined) | 0.0015% (inactive) | 
COC(=O)c1sc(-c2ccc(Cl)cc2)cc1NC(=O)/C=C/C(=O)O | 6.29% (inactive) | 
O=C(Nc1ccc(N=Nc2ccccc2)cc1)c1ccccc1Cl | -5.44% (inactive) | 
CCCC(=O)Nc1cccn(Cc2ccccc2Br)c1=O | -0.796% (inactive) | 
O=C(CN1C(=O)c2ccccc2S1(=O)=O)NCCSCc1cccc(Cl)c1 | -1.03% (inactive) | 
COc1cccc(-c2nc(CS(=O)(=O)CC(=O)NC3CCCCCC3)c(C)o2)c1 | -0.472% (inactive) | 
Cc1nc2ncnn2c(N2CCCC(C(=O)Nc3ccccc3Br)C2)c1C (centres undefined) | 5.02% (inactive) | 
CCOC(=O)c1cc(C(=O)Nc2sc3c(c2C#N)CCCC3)nn1C | 3.84% (inactive) | 
CCN(CC)c1ccc2nc3ccccc3[n+](CC)c2c1 |  | 13.5 µM (active)
CC[n+]1ccc(/C=C/c2ccc(N(C)C)cc2)c2ccccc21 |  | 26.9 µM (active)
Cc1cc(C)n(C(=O)/C(C#N)=N/Nc2cc(Cl)cc(Cl)c2)n1 | 0.0538% (inactive) | 
Cc1noc(C)c1COc1ccccc1C(=O)N(C)Cc1ccc(C(C)(C)C)cc1 | -3.32% (inactive) | 
O=S(=O)(c1ccc(Cl)cc1)N1CCN(c2ncnc3sccc23)CC1 | -4.26% (inactive) | 
Cn1c2c(c(=O)n(C)c1=O)C(C(F)(F)F)(C(F)(F)F)N=C(c1ccc(Cl)cc1)N2 | 0.519% (inactive) | 
CN(C)c1ccc(/C=C/c2cc[n+](C)cc2)cc1 | -7.72% (inactive) | 
COc1ccccc1C(=O)COC(=O)/C=C/c1ccccc1 | 3.14% (inactive) | 
Cc1sc(N/N=C/c2cccnc2)nc1-c1ccccc1 | -1.97% (inactive) | 
COc1ccc(NS(=O)(=O)c2ccc(N/N=C(\C)c3ccncc3)c([N+](=O)[O-])c2)cc1 | -6.85% (inactive) | 
COc1ccccc1CNc1ncnc2sccc12 | 1.11% (inactive) | 
COc1ccc2nc(C)cc(N3CCN(S(=O)(=O)c4ccccc4F)CC3)c2c1 | -1.34% (inactive) | 
O=C(O)c1cccc(NC2=C(Cl)C(=O)c3ccccc3C2=O)c1 | -14.8% (inactive) | 
